Values joined by “and” are separate entries in the source; they are usually repeats but may differ in a detail not shown here. Equal entries are not always repeated. Results filed as inconclusive are left out. Active and inactive are the calls of the source. The calls were made as follows, unless noted: active = hit-call score of the fitted dose curve at least 0.9, where 1 is the maximum; inconclusive = response in the unintended direction; inactive = score below 0.9.
Tests used:
[1] = TOX21_p53_BLA_p2_viability: Viability Assessment in the Tox21 HCT-116 p53 Agonism Beta-lactamase Assay, Phase 2 (AID 2283591);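 also: actives lower the ATP signal meaning cytotoxicity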
In short: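 Cytotoxicity readout: CellTiter-Glo ATP luminescence, 30 min at room temperature, after the beta-lactamase read. Cells were HCT116 exposed 16 h at 37C to compounds pin-transferred at 217-fold dilution from DMSO stocks.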

[2] = molecular target: Cellular tumor antigen p53 (Homo sapiens) (UniProt P04637); test: TOX21_p53_BLA_p2_ratio: Tox21 HCT-116 p53 Agonism Beta-lactamase Assay, Ratio, Phase 2 (AID 2283592)
Sequence of Cellular tumor antigen p53 (Homo sapiens) (P04637 whole entry, looked up): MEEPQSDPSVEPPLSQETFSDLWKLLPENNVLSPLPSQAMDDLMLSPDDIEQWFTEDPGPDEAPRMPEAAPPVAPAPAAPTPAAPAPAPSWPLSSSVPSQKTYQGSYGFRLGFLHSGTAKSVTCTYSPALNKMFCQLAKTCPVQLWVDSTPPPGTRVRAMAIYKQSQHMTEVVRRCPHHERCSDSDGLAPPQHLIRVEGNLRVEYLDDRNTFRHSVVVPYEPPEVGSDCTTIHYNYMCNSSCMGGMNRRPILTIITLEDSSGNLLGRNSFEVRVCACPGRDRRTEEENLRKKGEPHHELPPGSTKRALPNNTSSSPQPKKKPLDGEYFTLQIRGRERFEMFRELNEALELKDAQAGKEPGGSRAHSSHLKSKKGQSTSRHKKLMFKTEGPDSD
In short: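 Readout: blue/green (460/530 nm) FRET emission ratio after 2 h CCF4-AM loading at room temperature, excitation 405 nm. HCT116 p53 bla cells, 16 h compound exposure at 37C, 5% CO2; agonist direction fitted against DMSO baseline.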

[3] = TOX21_p53_BLA_p3_viability: Viability Assessment in the Tox21 HCT-116 p53 Agonism Beta-lactamase Assay, Phase 3 (AID 2283593);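 also: cells exposed to compound for 16 h before reading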
In short: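 Cellular ATP was quantified by CellTiter-Glo luminescence, read after 30 min at room temperature. Beforehand, HCT116 cells (4000/well) received compound 5 h post-seeding, 217-fold diluted from DMSO, then incubated 16 h at 37C.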

[4] = molecular target: Cellular tumor antigen p53 (Homo sapiens) (UniProt P04637); test: TOX21_p53_BLA_p3_ratio: Tox21 HCT-116 p53 Agonism Beta-lactamase Assay, Ratio, Phase 3 (AID 2283596)
In short: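 Cells were seeded at 4000/well, rested 5 h at 37C, then dosed with DMSO compound solutions (217-fold dilution) for 16 h. CCF4-AM substrate was loaded for 2 h at room temperature, and the 460/530 nm emission ratio was fitted for gain of signal versus DMSO.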

[5] = TOX21_p53_BLA_p4_viability: Viability Assessment in the Tox21 HCT-116 p53 Agonism Beta-lactamase Assay, Phase 4 (AID 2283597);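 also: hits lower the luminescence signal meaning cytotoxicity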
In short: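 ATP content by CellTiter-Glo luminescence, 30 min RT, read after the beta-lactamase ratio step. Cells: HCT116, 4000/well, compound added after 5 h, exposure 16 h at 37C. Signal loss = reduced viability.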

[6] = molecular target: Cellular tumor antigen p53 (Homo sapiens) (UniProt P04637); test: TOX21_p53_BLA_p5_ratio: Tox21 HCT-116 p53 Agonism Beta-lactamase Assay, Ratio, Phase 5 (AID 2283599)
In short: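 Beta-lactamase reporter ratio (blue 460 nm over green 530 nm, 405 nm excitation) after 2 h CCF4-AM loading, in HCT-116 cells exposed 16 h at 37 C to compounds pinned at 217-fold dilution. Increases relative to DMSO baseline scored.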

[7] = TOX21_p53_BLA_p5_viability: Viability Assessment in the Tox21 HCT-116 p53 Agonism Beta-lactamase Assay, Phase 5 (AID 2283600)
In short: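 ATP luminescence (CellTiter-Glo, 30 min, RT) served as the viability read-out, with loss of signal indicating cytotoxicity. Compounds in DMSO were pinned at a 217-fold dilution onto 4000 cells/well and incubated 16 h, 37C.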

[8] = molecular target: Cellular tumor antigen p53 (Homo sapiens) (UniProt P04637); test: TOX21_p53_BLA_p4_ratio: Tox21 HCT-116 p53 Agonism Beta-lactamase Assay, Ratio, Phase 4 (AID 2283601)
In short: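 Signal is the blue/green (460nm/530nm) ratio of cleaved versus uncleaved CCF4-AM substrate, read after 2 h substrate loading. Cells were HCT116 carrying the p53-responsive beta-lactamase reporter, dosed 16 h at 37C, 5% CO2; CellTiter-Glo measured in parallel.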

PGR (gene 5241) [9] = molecular target: PGR (gene 5241) (UniProt P06401); test: TOX21_PR_BLA_Followup_Agonist_ratio: Tox21 HEK293 Progesterone Receptor (PR) Agonism Beta-lactamase Follow-Up Assay, Ratio (AID 2283933)
Sequence of PGR (gene 5241) (P06401 whole entry, looked up, the tested form may be a part): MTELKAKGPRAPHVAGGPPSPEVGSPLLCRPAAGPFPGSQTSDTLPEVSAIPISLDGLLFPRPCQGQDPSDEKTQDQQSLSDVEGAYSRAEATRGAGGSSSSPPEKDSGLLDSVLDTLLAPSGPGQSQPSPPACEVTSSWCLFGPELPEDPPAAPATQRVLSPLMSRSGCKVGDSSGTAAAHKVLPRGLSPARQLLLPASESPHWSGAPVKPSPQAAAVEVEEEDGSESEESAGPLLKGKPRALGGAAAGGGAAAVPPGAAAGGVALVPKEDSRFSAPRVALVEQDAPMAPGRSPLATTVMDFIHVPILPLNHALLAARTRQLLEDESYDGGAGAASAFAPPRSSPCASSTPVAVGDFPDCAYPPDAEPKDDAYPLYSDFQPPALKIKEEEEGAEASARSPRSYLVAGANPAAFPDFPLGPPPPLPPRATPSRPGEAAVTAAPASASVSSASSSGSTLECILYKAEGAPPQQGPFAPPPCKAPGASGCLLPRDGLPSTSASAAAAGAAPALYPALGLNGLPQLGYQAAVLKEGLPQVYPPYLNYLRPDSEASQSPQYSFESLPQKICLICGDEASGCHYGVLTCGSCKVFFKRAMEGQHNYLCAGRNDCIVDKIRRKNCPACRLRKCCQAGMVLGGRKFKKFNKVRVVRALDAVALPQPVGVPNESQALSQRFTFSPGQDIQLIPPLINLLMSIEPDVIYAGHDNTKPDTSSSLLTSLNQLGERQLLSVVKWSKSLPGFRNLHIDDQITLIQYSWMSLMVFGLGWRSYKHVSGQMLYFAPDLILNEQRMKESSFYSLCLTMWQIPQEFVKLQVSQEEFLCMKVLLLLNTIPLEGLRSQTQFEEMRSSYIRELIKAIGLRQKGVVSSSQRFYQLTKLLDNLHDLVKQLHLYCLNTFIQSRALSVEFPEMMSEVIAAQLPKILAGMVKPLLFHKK
In short: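 Read-out: ratio of cleaved (ch2) to uncleaved (ch1) beta-lactamase substrate fluorescence, gain-of-signal relative to DMSO baseline. Cells: PR-UAS-bla HEK293T, 2% charcoal-stripped FBS; compound exposure 16 hr, 37C; substrate 2 hr, RT.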

PGR (gene 5241) [10] = molecular target: PGR (gene 5241) (UniProt P06401); test: TOX21_PR_BLA_Followup_Antagonist_ratio: Tox21 HEK293 Progesterone Receptor (PR) Antagonism Beta-lactamase Follow-Up Assay, Ratio (AID 2283934)
In short: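 Read-out: blue/green beta-lactamase FRET ratio (cleaved ch2 over uncleaved ch1), fitted relative to DMSO baseline. Cells: PR-UAS-bla HEK293T, GAL4-UAS reporter, stimulated with 1 nM R5020 final; 16 hr compound exposure, 37C.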

[11] = TOX21_PR_BLA_Followup_Agonist_viability: Viability Assessment in the Tox21 HEK293 Progesterone Receptor (PR) Agonism Beta-lactamase Follow-Up Assay (AID 2283935);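 also: signal loss means lower viability so actives are cytotoxic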
In short: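 Luminescent ATP quantitation (CellTiter-Glo, 30 min, room temperature) in the same wells as the beta-lactamase read, on PR-UAS-bla HEK293T cells exposed to compound for 16 hr at 37C in 2% charcoal-stripped serum.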

PGR (gene 5241) [12] = molecular target: PGR (gene 5241) (UniProt P06401); test: TOX21_PR_LUC_Followup_Agonist: Tox21 HEK293 Progesterone Receptor (PR) Agonism Luciferase Follow-Up Assay (AID 2283937; active = hit-call score of the fitted dose curve at least 0.9, where 1 is the maximum; inactive = score below 0.9)
In short: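 Luminescence read-out (ONE-Glo, 30 min at room temperature) of PR-driven luciferase in HEK293-PR-A-luc cells after 16 h compound exposure at 37C; gain of signal fitted relative to DMSO baseline.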

[13] = TOX21_PR_LUC_Followup_Agonist_viability: Viability Assessment in the Tox21 HEK293 Progesterone Receptor (PR) Agonism Luciferase Follow-Up Assay (AID 2283941);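 also: loss of signal means cytotoxicity so actives lower viability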
In short: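 Cytotoxicity counter-screen: ATP content by CellTiter-Glo luminescence, loss of signal = reduced viability. HEK293-PR-A-luc, 3,000 cells/well, compound exposure 16 h, 37C.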

[14] = CCTE_Harrill_HTTr_Apoptosis_MCF7: CCTE's 6-hour Apoptosis Assessment for the High-Throughput Transcriptomics (HTTr) Platform, in MCF-7 cells cultured in DMEM + 10% fetal bovine serum, Harrill Lab (AID 2284011; active = hit-call score of the fitted dose curve at least 0.9, where 1 is the maximum; inactive = score below 0.9)
In short: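 Read-out: CellEvent Caspase 3/7 Green signal by high content imaging, gain-of-signal indicating apoptosis. MCF-7 cells, DMEM + 10% FBS, eight-point dilution series, 6 h exposure. Curves fitted bidirectionally relative to DMSO negative control.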

Measured: AC50

Oc1ccc2[nH]cc(CCCCN3CC=C(c4ccccc4)CC3)c2c1
inactive: [1] | [2] | [3] | [4] | [5] | [6] | [7] | [8]

Oc1ccc(Cl)c(Cl)c1Cl
inactive: [1] | [2] | [3] | [4] | [5] | [6] | [7] | [8]

CCCCCCC[CH2][Sn]([Cl])([Cl])[CH2]CCCCCCC
active: [1] 66.6 µM | [2] 67 µM | [3] 57.1 µM | [4] 21.2 µM | [5] 36.5 µM
inactive: [6] | [7] | [8]

CCCCCl
inactive: [1] | [2] | [3] | [4] | [5] | [6] | [7] | [8]

O=[N+]([O-])c1cc(I)c(O)c(I)c1
active: [1] 7.77 µM | [2] 17.7 µM | [3] 5.69 µM | [4] 2.65 µM | [5] 11.3 µM | [6] 24.2 µM | [7] 11 µM | [8] 18 µM

Oc1cc(Cl)c(Cl)c(Cl)c1
inactive: [3] | [7]
active: [1] 44.1 µM | [2] 10.2 µM | [4] 17.3 µM | [5] 69.4 µM | [6] 13.2 µM | [8] 37.5 µM

C[C@]12Cc3nonc3C[C@@H]1CC[C@@H]1[C@@H]2CC[C@@]2(C)[C@H]1CC[C@]2(C)O
active: [3] 25.7 µM | [5] 23 µM | PGR (gene 5241) [9] 6.11 µM | [11] 35.1 µM | PGR (gene 5241) [12] 0.862 µM
inactive: [1] | [2] | [4] | [6] | [7] | [8] | PGR (gene 5241) [10] | [13]

CC(=O)C(Cl)Cl
inactive: [1] | [2] | [3] | [4] | [5] | [6] | [7] | [8]

CC(=O)C=Cc1ccc2c(c1)OCO2
inactive: [1] | [3] | [5] | [7]
active: [2] 18.1 µM | [4] 62.8 µM | [6] 71 µM | [8] 51.2 µM

CCCC(Cn1cncn1)c1ccc(Cl)cc1Cl (centres undefined)
inactive: [1] | [3] | [5] | [6] | [7]
active: [2] 75.6 µM | [4] 85.7 µM | [8] 75.2 µM

CN(C)S(=O)(=O)N(SC(F)(Cl)Cl)c1ccccc1
active: [1] 87.1 µM | [2] 26.3 µM | [5] 86.8 µM | [6] 32.3 µM | [7] 86.8 µM | [8] 48.6 µM
inactive: [3] | [4]

CN[C@@H]1C[C@@H](c2ccc(Cl)c(Cl)c2)c2ccccc21
inactive: [1] | [2] | [3] | [4] | [6] | [7] | [8]
active: [5] 33.9 µM

CO[C@]12CC[C@@]3(C[C@@H]1[C@](C)(O)C(C)(C)C)[C@H]1Cc4ccc(O)c5c4[C@@]3(CCN1CC1CC1)[C@H]2O5
active: [1] 75 µM | [3] 70.3 µM | [4] 86.6 µM | [5] 60.6 µM | [8] 84.8 µM
inactive: [2] | [6] | [7]

CCOC(=O)C1(c2ccccc2)CCN(CCC(C#N)(c2ccccc2)c2ccccc2)CC1
active: [2] 16.3 µM and 6.96 µM | [4] 41.6 µM and 7.95 µM | [6] 56.4 µM and 23.9 µM | [8] 43.7 µM and 8.27 µM | PGR (gene 5241) [10] 13.7 µM
inactive: [1] | [3] | [5] | [7] | PGR (gene 5241) [9] | [11] | PGR (gene 5241) [12] | [13]

N#CC(C#N)=Cc1cc(O)c(O)c(O)c1
inactive: [1] | [2] | [3] | [4] | [5] | [6] | [7] | [8]

CC(=O)C(Cl)(Cl)Cl
active: [2] 1.29 µM | [4] 0.778 µM | [6] 1.52 µM
inactive: [1] | [3] | [5] | [7] | [8]

Cc1ccccc1
inactive: [1] | [2] | [3] | [4] | [5] | [6] | [7] | [8]

ClC(Cl)(Cl)Br
inactive: [1] | [2] | [3] | [4] | [5] | [6] | [7] | [8]

CC[C@H](OC(C)=O)C(C[C@H](C)NC)(c1ccccc1)c1ccccc1
inactive: [1] | [2] | [3] | [4] | [6] | [7] | [8]
active: [5] 51.1 µM

CCCCCCCCCCCCN=C(N)N
inactive: [1] | [2] | [3] | [4] | [5] | [6] | [7] | [8] | [14]

CCC[CH2][Sn]([CH2]CCC)([O]C(C)=O)[O]C(C)=O
inactive: [1] | [2] | [5] | [6] | [7] | [8]
active: [3] 17.7 µM | [4] 32.2 µM

From PubChem BioAssay (EPA / NIEHS)
